The text below walks through data of PubChem BioAssay.

Records with an inconclusive call do not appear. Calls of active or inactive are those of the source.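 How the source made its calls, unless noted: active means differentiation response of at least 50%, scaled between solvent and reference control, from cells with both markers; inactive means the rest.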

Assay [1] is described as follows: rapamycin-like changes in RPL19A-GFP expression – cell-based, S. cerevisiae, multiplex flow cytometry, primary screen (AID 1862; in the data active means percent of DMSO control GFP below about 86%;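 further: lower values mimic rapamycin by blocking the RPL19A rise seen in DMSO cells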). The note with it: S. cerevisiae RPL19A-GFP strain, flow cytometry fluorescence, 3 h; at 10 µM; stronger effect = lower value. (In general: Flow cytometry measures light scatter and fluorescence of single cells or particles in a stream.)
Assay [2] is described as follows: TOR pathway GLN3 branch reporter MEP2-GFP changes – S. cerevisiae, multiplex flow cytometry, primary screen (AID 1867;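 active means GFP response, as percent of the DMSO control, above the screen-wide mean plus 3 SD, about 139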;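 further: median GFP channel fluorescence of barcode-gated MEP2-GFP cells measured by flow cytometry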). The note with it: S. cerevisiae MEP2-GFP strain, 3 h, at 10 µM, stronger effect = higher value, 100% means same as DMSO wells.
Assay [3] is described as follows: TOR pathway RTG branch CIT2 reporter changes – S. cerevisiae, GFP fusion, multiplex flow cytometry, primary screen (AID 1870;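 active means percent response above a set limit, the screen-wide mean plus 3 SD, cut at about 130% in these data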;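 further: barcoded CIT2-GFP strain pooled with four other GFP strains with rapamycin as positive control; median GFP fluorescence per well over plate mean of DMSO wells so 100% = DMSO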). The note with it: S. cerevisiae CIT2-GFP expression, 3 h, at 10 µM, stronger effect = higher value.
Assay [4] is described as follows: TOR pathway LAP4-GFP level changes – S. cerevisiae, multiplex flow cytometry, primary screen (AID 1873;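 active means GFP signal, as percent of the solvent control, above the screen mean plus 3 SD, about 149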). The note with it: S. cerevisiae LAP4-GFP expression, 3 h, at 10 µM, stronger effect = higher value.
Assay [5] is described as follows: yeast AGP1-GFP level changes, GLN3 branch – cell-based, multiplex flow cytometry, S. cerevisiae, primary screen (AID 1887;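 active means GFP signal above the screen-wide mean plus 3 SD, that is over about 124.5% of the solvent control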;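 further: AGP1-GFP fusion strain of S. cerevisiae within a five-strain barcoded multiplex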). The note with it: 3 h, at 10 µM, stronger effect = higher value.
Assay [6] is described as follows: reduced mouse 2C T cell binding to pMHC/ICAM-1 vesicles – MLPCN validation set, flow cytometry, LFA-1/ICAM-1 modulator project, pilot screen (AID 2523;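 active means response below a set limit, under 55% cells CD8-positive and vesicle-bound, and CD8 cells' 90th-percentile brightness under 279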;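 on vesicle binding response: mean PE anti-B7-1 fluorescence of CD8+ cells relative to row control; 100% = QL9-loaded vesicles with DMSO vehicle in the same plate row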). Conditions: 2C mouse CD8+ T cells, at 7 µM, stronger effect = lower value; double positive events: measured here: CD8+/vesicle+ event percentage.
The target of assay [7] is Integrin beta-1 (Homo sapiens) + Integrin alpha-4 (Homo sapiens) (UniProt P13612+P05556). Description: alpha4beta1 integrin LIBS antibody binding reduction – U937 cells, HUTS-21 mAb, flow cytometry, validation set, VLA-4 allosteric modulator project, pilot screen (AID 2674;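 active means inhibition above 50%, about 3 SD of the validation set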;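 further: antibody binding induced by the VLA-4 ligand LDV present at three times its Kd; 0% = LDV ligand with antibody and no compound and 100% = antibody without LDV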). The note with it: HUTS-21 LIBS mAb binding, at 6.7 µM, stronger effect = higher value, binding induced by LDV ligand.

Assay [8] in a line: calorie-restriction mimetic ROS inhibitors, yeast – validation compound set, pilot screen (AID 2706;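 active means superoxide response below 65% of plate, a cut near 3 SD across the whole screen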;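 further: yeast exposed to compound for one week at 30 degrees C before staining; 100% = mean of all compound wells on the same plate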). Conditions: S. cerevisiae aging, superoxide DHE fluorescence; at 10 µM; stronger effect = lower value.
The target of assay [9] is Beta-adrenergic receptor kinase 1 (Homo sapiens) (UniProt P25098). Description: GRK2 binders displacing RNA aptamer, biochemical, validation, human GRK2, bead flow cytometry (AID 488806;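 active means aptamer binding inhibition above 30%, about 3 SD of noise from non-fluorescent compounds; inactive means inhibition at or below 30%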). The note with it: bead-bound GRK2, FAM-aptamer displacement, at 10 µM, stronger effect = higher value.
For assay [10], the target named is Beta-2 adrenergic receptor (Homo sapiens) (UniProt P07550). The experiment in a line: agonist-induced loss of surface beta2AR – cell-based, FAP fluorogen, flow cytometry, validation set, pilot screen (AID 504459;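 active means percent response above 42, roughly 3 SD of non-fluorescent test compounds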;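 further: agonist-driven loss of surface beta2AR via internalization measured by FAP dye flow cytometry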). Conditions: Am2.2-beta2AR cells, at 10 µM, stronger effect = higher value.
Assay [11] concerns the target AP-2 complex subunit beta (Homo sapiens) (UniProt P63010). The experiment in a line: beta-arrestin/AP2 interaction blockers – biochemical, validation set, GST-AP2 beads, flow cytometry, pilot screen (AID 504541;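 active means inhibition above 54%, about 3 SD of non-fluorescent compounds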;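 further: AP2 carries R879A mutation and is captured from E. coli lysate; bead-bound FITC arrestin peptide fluorescence measuring arrestin peptide binding to AP2; 0% = DMSO wells and 100% = excess unlabeled arrestin peptide control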). The note with it: FITC arrestin peptide, at 10 µM, stronger effect = higher value, AP2 beta2 appendage fragment, R879A mutant.
A short description of assay [12]: cytosolic pH regulators acting via V-ATPase – S. cerevisiae, pHLuorin, HTS validation (AID 504600; in the data active means response above about 15%;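 further: plate controls were DMSO for no effect and reference compound for full effect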). The note with it: V-ATPase proton transport, at 10 µM, stronger effect = higher value.
In assay [13] the test system is anti-desmoglein-3 scFv antibody binding to human DSG3. The experiment in a line: blockers of pathogenic pemphigus antibody–desmoglein-3 binding – biochemical, validation compound set, bead-based, flow cytometry, pilot screen (AID 588368;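 active means binding below the plate cutoff, the plate median minus 3 SD, with a reading above zero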;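 further: signal is the median channel fluorescence of bead-bound GFP antibody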). Conditions: Protein G beads, DSG3-Fc, scFv-GFP binding, at 10 µM, stronger effect = lower value.
Assay [14] can be described thus: Nile Red efflux blockade in pump-expressing yeast – validation compound set, multiplex, phenotypic, pilot screen (AID 588506;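 active means efflux inhibition above 0.42, the validation set average plus 4 SD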;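 further: Nile Red retained in cells so higher fluorescence means more efflux inhibition; 0 = negative control wells and 1 = enniatin B 25 µM full block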). The note with it: S. cerevisiae pump-expressing triplex, Nile Red efflux flow cytometry; at 10 µM; stronger effect = higher value; the pumps come from Candida albicans.
In assay [15] the target is ATP-binding cassette sub-family B member 6 (Homo sapiens) (UniProt Q9NP58). The experiment in a line: blockers of ABCB6-driven porphyrin uptake – K562-ABCB6 cells, flow cytometry, validation set, pilot screen (AID 588550;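 active means inhibition above the screen-wide mean plus 3 SD, about 51%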;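 further: 0% = DMSO wells and 100% = benzethonium chloride 70 µM positive control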). Conditions: K562-ABCB6 porphyrin accumulation, 1 h, at 10 µM, stronger effect = higher value.
Assay [16] can be described thus: AML differentiation inducers, ER-HoxA9 marrow cells – cell-based, GFP/MAC1 double positive, flow cytometry, validation set, primary screen (AID 588685).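 Further: compound exposure lasts four days before antibody staining and flow analysis; 0% = DMSO wells and 100% = 5 µM fulvestrant positive control.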 Conditions: stronger effect = higher value, normalized: vehicle 0, fulvestrant 100.

Chain of Beta-2 adrenergic receptor (Homo sapiens) (P07550 whole entry, looked up): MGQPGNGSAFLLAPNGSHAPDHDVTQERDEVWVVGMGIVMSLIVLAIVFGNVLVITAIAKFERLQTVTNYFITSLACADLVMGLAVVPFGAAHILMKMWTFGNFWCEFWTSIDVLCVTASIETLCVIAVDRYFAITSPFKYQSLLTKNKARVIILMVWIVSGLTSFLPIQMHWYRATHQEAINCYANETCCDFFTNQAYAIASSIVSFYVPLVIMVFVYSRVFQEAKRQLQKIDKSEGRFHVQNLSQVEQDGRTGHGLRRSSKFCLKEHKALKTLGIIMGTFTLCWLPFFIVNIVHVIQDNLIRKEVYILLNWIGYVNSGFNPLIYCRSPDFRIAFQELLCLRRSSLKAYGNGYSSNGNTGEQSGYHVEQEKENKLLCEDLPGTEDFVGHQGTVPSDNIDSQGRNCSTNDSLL
Chain of ATP-binding cassette sub-family B member 6 (Homo sapiens) (Q9NP58 whole entry, looked up): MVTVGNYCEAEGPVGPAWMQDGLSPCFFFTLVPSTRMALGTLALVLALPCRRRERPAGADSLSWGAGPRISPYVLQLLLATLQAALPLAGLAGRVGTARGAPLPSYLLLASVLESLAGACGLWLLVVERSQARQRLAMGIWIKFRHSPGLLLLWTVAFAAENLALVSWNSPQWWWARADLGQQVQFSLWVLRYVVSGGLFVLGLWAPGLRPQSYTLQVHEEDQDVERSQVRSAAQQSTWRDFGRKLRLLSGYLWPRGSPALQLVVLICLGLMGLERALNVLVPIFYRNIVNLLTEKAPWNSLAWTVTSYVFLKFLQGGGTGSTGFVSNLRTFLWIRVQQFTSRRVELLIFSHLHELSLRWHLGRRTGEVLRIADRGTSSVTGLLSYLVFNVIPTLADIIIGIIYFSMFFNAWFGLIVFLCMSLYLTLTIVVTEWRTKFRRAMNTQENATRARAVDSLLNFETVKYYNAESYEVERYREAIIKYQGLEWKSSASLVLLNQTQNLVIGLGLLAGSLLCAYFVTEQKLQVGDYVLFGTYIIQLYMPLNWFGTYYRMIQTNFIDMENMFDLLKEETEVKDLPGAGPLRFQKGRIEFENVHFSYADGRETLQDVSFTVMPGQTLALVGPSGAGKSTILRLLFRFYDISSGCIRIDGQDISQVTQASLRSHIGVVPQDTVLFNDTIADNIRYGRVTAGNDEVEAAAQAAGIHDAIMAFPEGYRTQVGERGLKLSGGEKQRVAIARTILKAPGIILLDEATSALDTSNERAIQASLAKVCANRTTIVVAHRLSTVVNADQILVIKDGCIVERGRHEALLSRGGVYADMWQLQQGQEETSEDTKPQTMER
Chain of AP-2 complex subunit beta (Homo sapiens) (P63010 whole entry, looked up, the tested form may be a part, one chain of several): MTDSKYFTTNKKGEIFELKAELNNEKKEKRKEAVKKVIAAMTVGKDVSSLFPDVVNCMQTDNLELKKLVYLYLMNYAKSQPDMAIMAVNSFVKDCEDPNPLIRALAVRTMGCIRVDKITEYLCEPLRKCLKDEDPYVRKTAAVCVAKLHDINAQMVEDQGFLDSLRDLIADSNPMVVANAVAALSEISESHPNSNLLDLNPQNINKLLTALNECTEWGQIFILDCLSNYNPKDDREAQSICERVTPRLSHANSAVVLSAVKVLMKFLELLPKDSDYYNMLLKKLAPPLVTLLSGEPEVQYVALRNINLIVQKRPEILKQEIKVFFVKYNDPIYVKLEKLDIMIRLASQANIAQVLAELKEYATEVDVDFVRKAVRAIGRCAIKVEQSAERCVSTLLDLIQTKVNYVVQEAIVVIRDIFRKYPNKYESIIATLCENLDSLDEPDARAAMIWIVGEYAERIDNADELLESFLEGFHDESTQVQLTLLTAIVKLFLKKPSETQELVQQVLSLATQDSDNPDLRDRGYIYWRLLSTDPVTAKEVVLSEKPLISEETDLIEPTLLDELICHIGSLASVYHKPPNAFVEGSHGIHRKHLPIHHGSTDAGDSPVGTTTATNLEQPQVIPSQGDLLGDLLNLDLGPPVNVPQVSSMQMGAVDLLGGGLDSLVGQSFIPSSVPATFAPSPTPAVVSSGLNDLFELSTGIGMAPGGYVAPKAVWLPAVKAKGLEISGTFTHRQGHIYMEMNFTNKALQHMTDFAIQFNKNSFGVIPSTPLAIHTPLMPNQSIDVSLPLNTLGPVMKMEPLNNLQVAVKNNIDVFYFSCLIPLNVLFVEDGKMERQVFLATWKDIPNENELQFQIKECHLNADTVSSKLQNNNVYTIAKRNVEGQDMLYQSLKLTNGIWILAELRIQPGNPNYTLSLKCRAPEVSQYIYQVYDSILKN
Chain of Integrin beta-1 (Homo sapiens) + Integrin alpha-4 (Homo sapiens) (P05556 whole entry, looked up): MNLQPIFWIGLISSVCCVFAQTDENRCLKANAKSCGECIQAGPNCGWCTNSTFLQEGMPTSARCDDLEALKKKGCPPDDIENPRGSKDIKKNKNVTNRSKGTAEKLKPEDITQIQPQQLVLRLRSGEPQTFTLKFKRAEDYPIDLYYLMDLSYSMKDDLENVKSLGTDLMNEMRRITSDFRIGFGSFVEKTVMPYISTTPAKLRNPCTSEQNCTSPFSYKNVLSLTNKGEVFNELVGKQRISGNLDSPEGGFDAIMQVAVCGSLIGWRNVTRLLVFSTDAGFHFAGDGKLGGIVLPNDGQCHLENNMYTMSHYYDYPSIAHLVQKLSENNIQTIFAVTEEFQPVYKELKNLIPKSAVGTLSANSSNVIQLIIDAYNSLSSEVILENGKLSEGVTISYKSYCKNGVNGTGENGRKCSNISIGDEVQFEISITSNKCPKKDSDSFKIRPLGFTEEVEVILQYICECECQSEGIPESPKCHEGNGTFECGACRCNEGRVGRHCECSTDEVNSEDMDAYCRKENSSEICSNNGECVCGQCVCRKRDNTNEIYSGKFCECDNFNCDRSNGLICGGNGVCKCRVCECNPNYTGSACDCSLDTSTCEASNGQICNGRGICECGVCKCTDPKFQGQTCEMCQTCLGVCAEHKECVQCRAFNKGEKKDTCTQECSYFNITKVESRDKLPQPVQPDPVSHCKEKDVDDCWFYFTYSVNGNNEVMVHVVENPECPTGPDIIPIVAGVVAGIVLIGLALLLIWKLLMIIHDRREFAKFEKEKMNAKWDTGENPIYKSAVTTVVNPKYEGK
Chain of Integrin beta-1 (Homo sapiens) + Integrin alpha-4 (Homo sapiens) (P13612 whole entry, looked up): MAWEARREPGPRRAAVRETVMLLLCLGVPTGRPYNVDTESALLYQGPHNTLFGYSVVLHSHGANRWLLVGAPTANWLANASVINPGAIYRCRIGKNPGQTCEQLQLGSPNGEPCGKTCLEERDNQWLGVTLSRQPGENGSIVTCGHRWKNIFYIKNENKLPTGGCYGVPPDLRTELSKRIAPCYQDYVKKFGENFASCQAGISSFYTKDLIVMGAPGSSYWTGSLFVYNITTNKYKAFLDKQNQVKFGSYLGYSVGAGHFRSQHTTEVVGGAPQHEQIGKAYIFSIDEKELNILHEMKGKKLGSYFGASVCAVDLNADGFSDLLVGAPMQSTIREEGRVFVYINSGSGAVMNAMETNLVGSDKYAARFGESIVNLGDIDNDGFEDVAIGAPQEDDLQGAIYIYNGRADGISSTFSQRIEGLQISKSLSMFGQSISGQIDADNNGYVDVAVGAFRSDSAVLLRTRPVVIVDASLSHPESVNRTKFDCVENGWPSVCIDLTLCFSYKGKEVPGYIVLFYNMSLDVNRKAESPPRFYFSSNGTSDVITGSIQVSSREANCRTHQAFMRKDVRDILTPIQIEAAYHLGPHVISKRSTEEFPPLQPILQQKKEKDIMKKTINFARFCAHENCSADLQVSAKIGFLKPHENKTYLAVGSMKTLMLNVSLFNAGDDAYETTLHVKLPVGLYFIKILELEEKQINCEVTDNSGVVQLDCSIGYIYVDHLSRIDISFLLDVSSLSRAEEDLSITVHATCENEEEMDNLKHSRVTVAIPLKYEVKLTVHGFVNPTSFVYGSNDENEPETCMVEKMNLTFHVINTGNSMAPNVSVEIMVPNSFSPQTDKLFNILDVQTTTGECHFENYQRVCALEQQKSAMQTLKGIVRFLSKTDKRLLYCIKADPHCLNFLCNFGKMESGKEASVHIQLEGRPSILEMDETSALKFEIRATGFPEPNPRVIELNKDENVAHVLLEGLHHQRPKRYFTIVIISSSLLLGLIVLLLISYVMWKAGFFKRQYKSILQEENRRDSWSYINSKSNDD
Chain of Beta-adrenergic receptor kinase 1 (Homo sapiens) (P25098 whole entry, looked up): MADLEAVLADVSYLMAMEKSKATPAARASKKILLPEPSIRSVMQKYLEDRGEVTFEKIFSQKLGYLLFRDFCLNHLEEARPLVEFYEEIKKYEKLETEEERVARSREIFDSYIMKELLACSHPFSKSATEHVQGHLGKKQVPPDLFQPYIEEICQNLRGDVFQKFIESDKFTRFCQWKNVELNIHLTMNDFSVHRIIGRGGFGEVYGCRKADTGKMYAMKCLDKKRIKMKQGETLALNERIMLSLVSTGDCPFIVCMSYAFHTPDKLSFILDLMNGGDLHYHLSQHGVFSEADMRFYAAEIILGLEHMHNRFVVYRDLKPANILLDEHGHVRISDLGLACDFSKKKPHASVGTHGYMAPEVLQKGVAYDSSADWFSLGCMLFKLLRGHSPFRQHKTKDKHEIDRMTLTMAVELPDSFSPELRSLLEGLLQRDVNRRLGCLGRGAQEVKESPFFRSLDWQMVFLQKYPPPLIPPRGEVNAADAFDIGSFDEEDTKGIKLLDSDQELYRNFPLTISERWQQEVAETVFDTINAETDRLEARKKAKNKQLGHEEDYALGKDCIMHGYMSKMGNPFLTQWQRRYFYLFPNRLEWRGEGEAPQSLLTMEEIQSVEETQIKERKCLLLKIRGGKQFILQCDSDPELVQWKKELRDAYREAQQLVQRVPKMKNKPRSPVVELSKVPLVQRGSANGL

For orientation: inhibition means the drop in the measured response relative to a control, in per cent. Take `COc1ccc(C2NCCC3(O)CCCCC23)c(OC)c1OC` (stereo not drawn): the percent of DMSO control GFP in assay [1] was 98.8% (inactive). For the same compound, the results for the GFP response vs DMSO in [2] and in assay [4] were 99.6% (inactive) and 107% (inactive), respectively. In assay [3], the percent response of DMSO control was 93.9% (inactive). Moreover, in [5], the GFP response, % of DMSO is 97.4% (inactive). The compound further gave a double positive events in assay [6] of 57.7%. The vesicle binding response in assay [6] is 199% (inactive). Also, the results for the inhibition in assay [7], in [11] and in [15] were -11.3% (inactive), 10.4% (inactive) and 6% (inactive), respectively. Further, in assay [8], the superoxide response (% of plate) is 105% (inactive). Further, in assay [9], the aptamer binding inhibition is 1% (inactive). For the same compound, the response in assay [10] is -8.95% (inactive); in assay [12], -2.26% (inactive). The binding (% of control) in assay [13] was 102% (inactive). The efflux inhibition (fraction of control) in assay [14] was -0.06 (inactive). For the same compound, in assay [16], the differentiation response was -18.4% (inactive).
In the case of `CN(C)[C@@H]1C(=O)C(C(N)=O)=C(O)[C@@]2(O)C(=O)C3=C(O)c4c(O)ccc(Cl)c4[C@@H](O)[C@H]3C[C@@H]12`, in [1], the percent of DMSO control GFP is 104% (inactive). Besides, the figures for the GFP response vs DMSO in assay [2] and in assay [4] were 105% (inactive) and 104% (inactive), respectively. The percent response of DMSO control in [3] is 98.3% (inactive). Besides, the GFP response, % of DMSO in assay [5] was 109% (inactive). The compound further registered a double positive events in [6] of 59.2%. In addition, the vesicle binding response in assay [6] is 122% (inactive). For the same compound, the inhibition in [7] was -7.93% (inactive); in [11], 10.7% (inactive); in assay [15], -10% (inactive). Further, the superoxide response (% of plate) in assay [8] is 96% (inactive). Also, the aptamer binding inhibition in [9] is 10% (inactive). Also, the results for the response in assay [10] and in [12] were -15.7% (inactive) and -7.23% (inactive), respectively. In [13], the binding (% of control) was 101% (inactive). Further, the efflux inhibition (fraction of control) in assay [14] was -0.17 (inactive). For the same compound, in assay [16], the differentiation response is 8.8% (inactive).
For the compound `CCOCC(=O)Nc1nc2ccccc2s1`, in assay [1], the percent of DMSO control GFP was 92.4% (inactive). Also, the GFP response vs DMSO in assay [2] was 125% (inactive); in assay [4], 80.9% (inactive). Besides, the percent response of DMSO control in assay [3] was 101% (inactive). For the same compound, the GFP response, % of DMSO in assay [5] was 94.2% (inactive). Besides, in assay [6], the double positive events is 65.7%. Moreover, in assay [6], the vesicle binding response is 149% (inactive). Besides, the inhibition in assay [7] was 2.58% (inactive); in assay [11], -1.47% (inactive); in assay [15], 12% (inactive). Further, in [8], the superoxide response (% of plate) is 95.4% (inactive). Moreover, the aptamer binding inhibition in assay [9] was 6% (inactive). The response in [10] was -8.15% (inactive); in [12], 3.42% (inactive). Further, in assay [13], the binding (% of control) is 105% (inactive). Further, the efflux inhibition (fraction of control) in assay [14] was 0.23 (inactive). Further, in assay [16], the differentiation response was -0.82% (inactive).
Regarding `Fc1ccc(-c2cc(-c3ccccc3)nc(-n3cccn3)n2)cc1`, the percent of DMSO control GFP in assay [1] is 96.5% (inactive). Also, the GFP response vs DMSO in assay [2] was 106% (inactive); in assay [4], 97.2% (inactive). For the same compound, the percent response of DMSO control in [3] was 99.3% (inactive). The GFP response, % of DMSO in assay [5] was 75.4% (inactive). This compound displayed a double positive events in [6] of 57.7%. Moreover, the vesicle binding response in assay [6] was 11.1% (inactive). Moreover, the values for the inhibition in [7], in assay [11] and in assay [15] were 6.85% (inactive), 34.7% (inactive) and 2% (inactive), respectively. Besides, in assay [8], the superoxide response (% of plate) is 92% (inactive). In addition, the aptamer binding inhibition in assay [9] was 4% (inactive). In addition, the response in assay [10] was 8.42% (inactive); in [12] it was 0.43% (inactive). In assay [13], the binding (% of control) was 102% (inactive). In addition, the efflux inhibition (fraction of control) in assay [14] was 0.3 (inactive). Also, the differentiation response in assay [16] was 20.9% (inactive).
